The subject of this experiment is HCC1937. In words: relative cell viability, compound + erastin, vs DMSO (fraction of DMSO control); higher = less growth inhibition. Particulars: 72 h.
Take `Cc1nc2ccc(NCc3cccc(C(F)(F)F)c3)cc2n(CCNC(=O)CO)c1=O` + CCOc1ccccc1-n1c(C(C)N2CCN(C(=O)COc3ccc(Cl)cc3)CC2)nc2ccccc2c1=O [erastin]: the relative cell viability amounted to 0.618.

Consider `CC(C)c1nc(N(C)S(C)(=O)=O)nc(-c2ccc(F)cc2)c1/C=C/[C@@H](O)C[C@@H](O)CC(=O)O` [Rosuvastatin] + CCOc1ccccc1-n1c(C(C)N2CCN(C(=O)COc3ccc(Cl)cc3)CC2)nc2ccccc2c1=O [erastin], for which the relative cell viability worked out at 0.656.

Regarding `O=C(O)c1cc2c(Cl)c(N3CCN(S(=O)(=O)c4c(Cl)cccc4Cl)CC3)ccc2o1` [Vonafexor] + CCOc1ccccc1-n1c(C(C)N2CCN(C(=O)COc3ccc(Cl)cc3)CC2)nc2ccccc2c1=O [erastin], the relative cell viability was 0.846.

On to `CC(=O)Oc1cc(C(F)(F)F)ccc1C(=O)O` [Triflusal] + CCOc1ccccc1-n1c(C(C)N2CCN(C(=O)COc3ccc(Cl)cc3)CC2)nc2ccccc2c1=O [erastin], for which the relative cell viability stood at 0.751.

As for `Nn1nnc2ccccc21` [1-Aminobenzotriazole] + CCOc1ccccc1-n1c(C(C)N2CCN(C(=O)COc3ccc(Cl)cc3)CC2)nc2ccccc2c1=O [erastin], the relative cell viability was 0.76.

In the case of `O=c1cc(-c2ccc(O)c(-c3c(O)cc(O)c4c(=O)cc(-c5ccc(O)cc5)oc34)c2)oc2cc(O)cc(O)c12` [Amentoflavone] + CCOc1ccccc1-n1c(C(C)N2CCN(C(=O)COc3ccc(Cl)cc3)CC2)nc2ccccc2c1=O [erastin], the relative cell viability came out at 0.438.

Consider `CCC1=N[C@H]2C[C@@]3(C(=O)N(OC)c4ccccc43)[C@H]3CC1[C@@H]2CO3` [Humantenmine] + CCOc1ccccc1-n1c(C(C)N2CCN(C(=O)COc3ccc(Cl)cc3)CC2)nc2ccccc2c1=O [erastin], for which the relative cell viability was determined as 0.573.

The values above are taken from the supplement of paper PMC9492666.
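Note: viability read by CCK-8 kit in 96-well plates, part of a combination screen pairing lipid-metabolism-targeting compounds with erastin.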
